For twelve compounds, max response, outcome and Potency results are on record in PubChem BioAssay (NCATS).

Each structure is given as a SMILES string. Several values for one entry are separate records, joined by “and”; a condition that tells them apart may be missing. Identical values can stand only once. Results filed as inconclusive are left out. A structure can be active in one record and inactive in another. Activity calls are given as the source filed them. Calls follow the shape of the dose curve; as a rule, active = well fitted inhibition curve with a large enough effect; inconclusive = small, poorly fitted or top-dose-only effect; inactive = flat fitted curve, though single readings scatter.
% is scaled to controls: 0 for no effect and ±100 for the full control effect; potency is read from the fitted curve at half-maximal effect.

The test system of this assay is CRL-7250. The assay is described as follows: Cytotoxic Profiling of Annotated Libraries Using Quantitative High-Throughput Screening (AID 1296008). Also: nearly all actives have a fitted effect of over 60% in size. To be noted: Five cell lines viability, CellTiter-Glo ATP luminescence, 48-72 h; max response: hits give low values. Put shortly:
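Cells exposed to compounds for 48 or 72 hr at 37 degrees Celsius. Viability read as ATP-coupled luminescence with CellTiter-Glo after 10 min at room temperature.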
`CCN(CCO)CCCC(C)Nc1ccnc2cc(Cl)ccc12` (configuration not stated): the max response was -6.76% (inactive) and 0.809% (inactive); the compound was classed as inactive. As to `CC1=C(C)C(=O)C(C(CCCCCC(=O)O)c2ccccc2)=C(C)C1=O` (configuration not stated), the Potency is 5.31 µM (active) and the max response was 0.243% (inactive).

`CC(=O)Nc1ccc(O)cc1`: the max response is -5.95% (inactive) and the result was inactive.

On to `Cc1cc2c(s1)Nc1ccccc1N=C2N1CCN(C)CC1`, for which the call was inactive. With `CC1=C(C(=O)O)N2C(=O)[C@@H](NC(=O)[C@H](N)C3=CCC=CC3)[C@H]2SC1`, the max response is -13.1% (inactive) and the result was inactive.

Turning to `Cc1cccc(CN2CCN(C(c3ccccc3)c3ccc(Cl)cc3)CC2)c1` (configuration not stated), the max response was -2.17% (inactive) and the compound was classed as inactive. `CN(C)[C@@H](CCOc1cccc2ccccc12)c1ccccc1`: the max response was -9.42% (inactive) and the outcome was inactive. As to `COC(=O)N[C@H](C(=O)N[C@@H](Cc1ccccc1)[C@@H](O)CN(Cc1ccc(-c2ccccn2)cc1)NC(=O)[C@@H](NC(=O)OC)C(C)(C)C)C(C)(C)C`, the max response was -0.779% (inactive). On to `CCN(CC)C(=S)SSC(=S)N(CC)CC`, for which the Potency is 0.105 µM (active) and the compound was classed as inactive. Consider `CCC1=C(C)CN(C(=O)NCCc2ccc(S(=O)(=O)NC(=O)NC3CCC(C)CC3)cc2)C1=O` (configuration not stated), for which the max response was 0.534% (inactive) and 4.01% (inactive); the compound was classed as inactive. As for `CN(C)c1ccc(O)c2c1C[C@H]1C[C@H]3[C@H](N(C)C)C(=O)C(C(N)=O)=C(O)[C@@]3(O)C(=O)C1=C2O`, the max response is -30% (inactive) and the compound was called inactive. In the same order, the values of `O=C(NC(Cc1cc(=O)[nH]c2ccccc12)C(=O)O)c1ccc(Cl)cc1` (configuration not stated) are -2.81% (inactive) and “inactive”.
